# Test results taken from PubChem BioAssay AID1159580 (chemical genetic matrix, 2015).
# The whole screen tested about 5,500 compounds, of which about 2,000 (36%) were called active. Roughly 18% stayed inconclusive and do not appear here. This is one part of the list. Values without a mark were called inactive. No stated cut-off is given here; in the data, active means normalized growth mostly below about 0.91 (no sharp cut-off); inconclusive means no clear call, values can overlap the other calls; inactive means mostly above about 0.92.
# Experiment: chemical genetic growth profiling, strain panel (AID 1159580);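 further: tested at 20 µM; growth read once vehicle control cultures reached saturation at 30 °C; 1 = growth at the plate median or of vehicle wells; lower values mean less growth of the strain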
# Conditions: S. cerevisiae deletion strains, growth OD
smiles,measurement,setting,value
CSc1ccc2c(c1)C(N1CCN(C)CC1)Cc1ccccc1S2 (stereo not drawn),normalized growth,"locus YAL013W, strain DEP1, hits give low values",0.916
same,normalized growth,"locus YAL040C, strain CLN3, hits give low values",1
same,normalized growth,"locus YBR021W, strain FUR4, hits give low values",0.364 (active)
same,normalized growth,"locus YBR229C, strain ROT2, hits give low values",1.01
same,normalized growth,"locus YCL029C, strain bik1, hits give low values",0.987
same,normalized growth,"locus YCL061C, strain MRC1 (second series), hits give low values",0.532 (active)
same,normalized growth,"locus YDL035C, strain GPR1, hits give low values",0.755 (active)
same,normalized growth,"locus YDL074C, strain BRE1, hits give low values",0.584 (active)
same,normalized growth,"locus YDL101C, strain DUN1, hits give low values",0.537 (active)
same,normalized growth,"locus YDL134C, strain PPH21, hits give low values",0.631 (active)
same,normalized growth,"locus YDL185W, strain tfp1, hits give low values",1.01
same,normalized growth,"locus YDL192W, strain arf1, hits give low values",0.102 (active)
same,normalized growth,"locus YDR101C, strain arx1, hits give low values",0.929
same,normalized growth,"locus YDR150W, strain NUM1, hits give low values",1
same,normalized growth,"locus YDR162C, strain NBP2, hits give low values",0.139 (active)
same,normalized growth,"locus YDR318W, strain mcm21, hits give low values",0.807 (active)
same,normalized growth,"locus YDR363W, strain ESC2, hits give low values",0.889
same,normalized growth,"locus YDR388W, hits give low values",0.659 (active)
same,normalized growth,"locus YDR502C, strain sam2, hits give low values",0.859 (active)
same,normalized growth,"locus YEL061C, strain CIN8, hits give low values",0.975
same,normalized growth,"locus YER002W, strain NOP16, hits give low values",1.07
same,normalized growth,"locus YER110C, hits give low values",0.976
same,normalized growth,"locus YER155C, strain BEM2, hits give low values",1.02
same,normalized growth,"locus YER167W, strain BCK2, hits give low values",0.937
same,normalized growth,"locus YGL078C, strain dbp3, hits give low values",0.991
same,normalized growth,"locus YGL086W, strain mad1, hits give low values",0.741 (active)
same,normalized growth,"locus YGL248W, strain PDE1, hits give low values",0.712 (active)
same,normalized growth,"locus YGR078C, strain PAC10, hits give low values",0.833 (active)
same,normalized growth,"locus YGR135W, strain pre9, hits give low values",0.753 (active)
same,normalized growth,"locus YGR229C, strain SMI1, hits give low values",0.142 (active)
same,normalized growth,"locus YGR252W, strain gcn5, hits give low values",0.254 (active)
same,normalized growth,"locus YHR030C, strain SLT2, hits give low values",0.655 (active)
same,normalized growth,"locus YHR079C, strain IRE1 (second series), hits give low values",0.911 (active)
same,normalized growth,"locus YHR094C, strain hxt1, hits give low values",0.993
same,normalized growth,"locus YHR129C, strain ARP1, hits give low values",0.99
same,normalized growth,"locus YHR200W, strain rpn10, hits give low values",0.959
same,normalized growth,"locus YIL066C, strain RNR3, hits give low values",0.759 (active)
same,normalized growth,"locus YIL073C, strain SPO22, hits give low values",0.437 (active)
same,normalized growth,"locus YIL125W, strain kgd1, hits give low values",0.977
same,normalized growth,"locus YIR030C, strain dcg1, hits give low values",0.958
same,normalized growth,"locus YJL095W, strain BCK1, hits give low values",0.537 (active)
same,normalized growth,"locus YJL134W, strain LCB3, hits give low values",1.01
same,normalized growth,"locus YJL168C, strain set2, hits give low values",0.947
same,normalized growth,"locus YJL187C, strain SWE1 (second series), hits give low values",0.658 (active)
same,normalized growth,"locus YJR043C, strain POL32, hits give low values",0.92
same,normalized growth,"locus YJR075W, strain HOC1, hits give low values",0.834 (active)
same,normalized growth,"locus YKL009W, strain mrt4, hits give low values",0.962
same,normalized growth,"locus YKL068W, hits give low values",0.999
